The source made the active and inactive calls. How the source made its calls: active means hit-call score of the fitted dose curve at least 0.9, where 1 is the maximum; inactive means score below 0.9.
These compounds were tested on Monocyte Chemoattractant Protein-1 (MCP1), CCL2 (gene 6347) (assay: BSK_4H_MCP1: BioMAP Diversity Plus: 4H Assay for Monocyte Chemoattractant Protein-1 (MCP1) Biomarker Activity (AID 2283018)). Settings: primary human endothelial cells (HUVEC); actives raise or lower the signal.
Protocol: BSK_4H is a cell-based, multiplexed-readout assay that uses umbilical vein endothelium, a human vascular primary cell, with measurements taken at 24 hours after chemical dosing in a 96-well plate.BSK_4H_MCP1 is an assay component measured in the BSK_4H assay. It measures MCP-1 antibody related to regulation of gene expression using ELISA technology.Data from the assay component BSK_4H_MCP1 was analyzed into 1 assay endpoint. This assay endpoint, BSK_4H_MCP1, was analyzed with bidirectional fitting relative to DMSO as the negative control and baseline of activity. Using a type of binding reporter, gain or loss-of-signal activity can be used to understand changes in the signaling as they relate to the gene CCL2. Furthermore, this assay endpoint can be referred to as a primary readout, because this assay has produced multiple assay endpoints where this one serves a signaling function. To generalize the intended target to other relatable targets, this assay endpoint is annotated to the cytokine intended target family, where the subfamily is chemotactic factor.
The levels of cell surface (or secreted, indicated by the prefix "s") biomarker endpoints were measured by ELISA. Overt cytotoxicity to cells in confluent adherent cultures (all systems other than the BT system) was assessed by measuring total protein levels using sulforhodamine B (SRB) staining in parallel cultures at the time of biomarker measurements, indicated as SRB endpoints. For proliferation assays for adherent cell types, individual cell types are cultured at sub-confluence and relative cell numbers quantified by SRB staining at time points optimized for each system (48 h: 3C and CASM3C systems; 72 h: BT and HDF3CGF systems; 96 h: SAg system). SRB was performed by staining cells with 0.1% SRB after fixation with 10% TCA and reading wells at 560 nm.Viability and proliferation of PBMC (T cells) was quantified by Alamar Blue reduction for the SAg and BT systems. For PBMC viability (referred to as PBMC Cytotoxicity within the assay endpoint names), cells were plated (75,000/well in a 96-well plate) and then chemical samples added for 1 h before addition of activators, SEB and TSST-1 (20 ng/mL final concentration each). Cells were incubated for 90 h. Then, Alamar Blue (20 uL/well) (Invitrogen, Cat DAL1100) was added for 6 h, and the plates were read with a fluorescence microplate reader at 546/580 nm (excitation/emission). For PBMC proliferation, cells were plated and activated as above but incubated for only 16 h prior to addition of Alamar Blue. Plates were read after 6 h.

| Compound | outcome | AC50 |
| --- | --- | --- |
| O=CCCCC=O | inactive |  |
| CC(C)(c1cc(Br)c(O)c(Br)c1)c1cc(Br)c(O)c(Br)c1 |  | 26.6 µM (active) |
| O=C(O)c1ccccc1C(=O)OCc1ccccc1 | inactive |  |
| COCC(C)OCC(C)OCC(C)O (stereo not given) | inactive |  |
| O=c1[nH]sc2ccccc12 |  | 11.6 µM (active) |
| O=C(O)c1ccccc1-n1cc(C(=O)O)c(=O)c2cc(Nc3c(F)cc(F)cc3Cl)c(Cl)cc21 | inactive |  |
| Cc1c2ccccc2c(C)c2c1ccc1ccccc12 |  | 13 µM (active) |
| CN1C(=O)N(c2ccccc2Br)Cc2cnc(Nc3ccc4c(c3)OCC(CO)O4)nc21 (stereo not given) |  | 2.11 µM (active) |
| O=C=NCCCCCCN=C=O | inactive |  |
| CN(C[C@@H](CC[N+]12CCC(C3CCCCC3)(CC1)CC2)c1ccc(Cl)c(Cl)c1)C(=O)c1cc(C(F)(F)F)cc(C(F)(F)F)c1 |  | 27.2 µM (active) |
| CC(C)(O)c1ccc(CNC(=O)c2cccnc2Oc2ccc3nonc3c2)cc1 | inactive |  |
| O=c1ccc2ccccc2o1 | inactive |  |
| Cc1occc1C(=O)Nc1ccc(C(=O)N2CCC(F)(F)/C(=C\C(=O)N3CCC(N4CCCCC4)CC3)c3ccccc32)cc1 | inactive |  |
| CCCCCCCCCCCO | inactive |  |
| C[C@]12CC[C@@H]3c4ccc(O)cc4CC[C@H]3[C@@H]1CCC2=O | inactive |  |
| c1ccc2ccccc2c1 | inactive |  |
| O=C1CCC(C2CCCCC2)CC1 | inactive |  |
| CCCCCc1ccc(N)cc1 | inactive |  |
| O=c1c(-c2ccc(O)cc2)coc2cc(O)cc(O)c12 |  | 8.42 µM (active) |
| Oc1ccc2ccccc2c1 | inactive |  |

| Compound | outcome | AC50 |
| --- | --- | --- |
| c1ccc2n[nH]nc2c1 | inactive |  |
| Cc1cn([C@H]2C[C@H](N=[N+]=[N-])[C@@H](CO)O2)c(=O)[nH]c1=O | inactive |  |
| CCCCOC(=O)CC(CC(=O)OCCCC)(OC(C)=O)C(=O)OCCCC | inactive |  |
| CCCCCCCCCC(=O)O | inactive |  |
| CC(=O)N1CCN(c2ccc(OC[C@H]3CO[C@](Cn4ccnc4)(c4ccc(Cl)cc4Cl)O3)cc2)CC1 |  | 26.4 µM (active) |
| CCCCOC(=O)c1ccc(O)cc1 | inactive |  |
| O=C1O[C@H]([C@@H](O)CO)C(O)=C1O | inactive |  |
| NCc1cccc(C2CCN(C(=O)c3ccc(C#Cc4ccccc4F)o3)CC2)c1 |  | 20 µM (active) |
| CCOC(=O)O[C@H](C)OC(=O)c1ccc2c(c1)cc(C(=O)NC1CCN(C(C)C)CC1)n2Cc1cc(-c2ccc(Cl)s2)on1 |  | 5.27 µM (active) |
| CC(C)(C)c1csc(-c2cc3cc(OCc4ccccc4CC(=O)O)ccc3o2)n1 |  | 22.6 µM (active) |
| CCO[Si](CCCNC(N)=O)(OCC)OCC | inactive |  |
| NC(=O)c1nc(-c2cccc(-c3cc(F)ccc3OCC(F)(F)C(F)(F)F)c2)n[nH]1 |  | 29.3 µM (active) |
| CC(C)(C)c1cc(/C=C2\SC(N)=NC2=O)cc(C(C)(C)C)c1O |  | 20 µM (active) |
| O=C(O)Cc1cc(I)c(Oc2ccc(O)c(I)c2)c(I)c1 | inactive |  |
| CCCC(=O)OCCC(C)C | inactive |  |
| CCCCCCCCOc1ccc(C(=O)c2ccccc2)c(O)c1 | inactive |  |
| CCCCCCCCN(C)CCCCCCCC | inactive |  |
| O=C(OCCCCCCOC(=O)c1ccccc1)c1ccccc1 | inactive |  |
| CC1=CC(=O)/C(=C(/C)O)C(=O)O1 | inactive |  |
| O=C(O)Cn1c(=O)n(Cc2ccc(Br)cc2F)c(=O)c2ccc(Cl)cc21 | inactive |  |

From PubChem BioAssay (EPA / NIEHS)
